# Source: PubChem BioAssay
# Sfp PPTase inh – Sfp phosphopantetheinyl transferase inhibition. Biochemical Sfp PPTase activity, qHTS. Potency, µM, without a hit: largest response in the series, negative = inhibition, hits mostly inhibitors. 310,000 compounds, 3.5% hits;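 further: the enzyme is Sfp with the accession as filed and its product quenches rhodamine fluorescence; 0% = enzyme reaction without inhibitor and -100% = no enzyme wells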
#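 Fluorescence-quenching assay: 15 nM Sfp-PPTase preincubated 15 min at room temperature with compound, then 5 uM rhodamine-CoA and 12.5 uM BHQ-2-labelled YbbR peptide added. Fluorescence (ex 525/em 598 nm) read at start and after 30 min; difference gives rate.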
# G9a inh – G9a (human) methyltransferase inhibition | G9a H3K9 monomethylation, AlphaScreen, 2 h | 350,000 compounds, 8.8% hits | Potency, µM (top dose mostly 102 µM), for the others: at the highest dose activity, negative = inhibition, most hits filed as inhibitors | AID 504332; further: on the % scale 0 is the no-effect control and ±100 the full control effect; nearly all actives have a fitted effect of over 75% in size
#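 Chemiluminescent proximity detection of H3K9 monomethylation, read after 10 min bead incubation in the dark. Reaction: 20 nM G9a, 500 nM biotin-H3K9 peptide, 20 uM SAM cofactor, 2 h, room temperature, following 15 min enzyme-compound preincubation.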
# BAZ2B inh – blocks human BAZ2B | Q9UIF8 | AlphaScreen BAZ2B-H3K14Ac peptide displacement | Potency, µM (top dose mostly 114 µM), without a hit: top-dose activity change, negative = inhibition, hits mostly inhibitors | 360,000 compounds, 4.4% hits | AID 504333; further: on the % scale 0 is the no-effect control and ±100 the full control effect; nearly all actives have a fitted effect of over 60% in size
# Target sequence (Q9UIF8 whole entry, looked up): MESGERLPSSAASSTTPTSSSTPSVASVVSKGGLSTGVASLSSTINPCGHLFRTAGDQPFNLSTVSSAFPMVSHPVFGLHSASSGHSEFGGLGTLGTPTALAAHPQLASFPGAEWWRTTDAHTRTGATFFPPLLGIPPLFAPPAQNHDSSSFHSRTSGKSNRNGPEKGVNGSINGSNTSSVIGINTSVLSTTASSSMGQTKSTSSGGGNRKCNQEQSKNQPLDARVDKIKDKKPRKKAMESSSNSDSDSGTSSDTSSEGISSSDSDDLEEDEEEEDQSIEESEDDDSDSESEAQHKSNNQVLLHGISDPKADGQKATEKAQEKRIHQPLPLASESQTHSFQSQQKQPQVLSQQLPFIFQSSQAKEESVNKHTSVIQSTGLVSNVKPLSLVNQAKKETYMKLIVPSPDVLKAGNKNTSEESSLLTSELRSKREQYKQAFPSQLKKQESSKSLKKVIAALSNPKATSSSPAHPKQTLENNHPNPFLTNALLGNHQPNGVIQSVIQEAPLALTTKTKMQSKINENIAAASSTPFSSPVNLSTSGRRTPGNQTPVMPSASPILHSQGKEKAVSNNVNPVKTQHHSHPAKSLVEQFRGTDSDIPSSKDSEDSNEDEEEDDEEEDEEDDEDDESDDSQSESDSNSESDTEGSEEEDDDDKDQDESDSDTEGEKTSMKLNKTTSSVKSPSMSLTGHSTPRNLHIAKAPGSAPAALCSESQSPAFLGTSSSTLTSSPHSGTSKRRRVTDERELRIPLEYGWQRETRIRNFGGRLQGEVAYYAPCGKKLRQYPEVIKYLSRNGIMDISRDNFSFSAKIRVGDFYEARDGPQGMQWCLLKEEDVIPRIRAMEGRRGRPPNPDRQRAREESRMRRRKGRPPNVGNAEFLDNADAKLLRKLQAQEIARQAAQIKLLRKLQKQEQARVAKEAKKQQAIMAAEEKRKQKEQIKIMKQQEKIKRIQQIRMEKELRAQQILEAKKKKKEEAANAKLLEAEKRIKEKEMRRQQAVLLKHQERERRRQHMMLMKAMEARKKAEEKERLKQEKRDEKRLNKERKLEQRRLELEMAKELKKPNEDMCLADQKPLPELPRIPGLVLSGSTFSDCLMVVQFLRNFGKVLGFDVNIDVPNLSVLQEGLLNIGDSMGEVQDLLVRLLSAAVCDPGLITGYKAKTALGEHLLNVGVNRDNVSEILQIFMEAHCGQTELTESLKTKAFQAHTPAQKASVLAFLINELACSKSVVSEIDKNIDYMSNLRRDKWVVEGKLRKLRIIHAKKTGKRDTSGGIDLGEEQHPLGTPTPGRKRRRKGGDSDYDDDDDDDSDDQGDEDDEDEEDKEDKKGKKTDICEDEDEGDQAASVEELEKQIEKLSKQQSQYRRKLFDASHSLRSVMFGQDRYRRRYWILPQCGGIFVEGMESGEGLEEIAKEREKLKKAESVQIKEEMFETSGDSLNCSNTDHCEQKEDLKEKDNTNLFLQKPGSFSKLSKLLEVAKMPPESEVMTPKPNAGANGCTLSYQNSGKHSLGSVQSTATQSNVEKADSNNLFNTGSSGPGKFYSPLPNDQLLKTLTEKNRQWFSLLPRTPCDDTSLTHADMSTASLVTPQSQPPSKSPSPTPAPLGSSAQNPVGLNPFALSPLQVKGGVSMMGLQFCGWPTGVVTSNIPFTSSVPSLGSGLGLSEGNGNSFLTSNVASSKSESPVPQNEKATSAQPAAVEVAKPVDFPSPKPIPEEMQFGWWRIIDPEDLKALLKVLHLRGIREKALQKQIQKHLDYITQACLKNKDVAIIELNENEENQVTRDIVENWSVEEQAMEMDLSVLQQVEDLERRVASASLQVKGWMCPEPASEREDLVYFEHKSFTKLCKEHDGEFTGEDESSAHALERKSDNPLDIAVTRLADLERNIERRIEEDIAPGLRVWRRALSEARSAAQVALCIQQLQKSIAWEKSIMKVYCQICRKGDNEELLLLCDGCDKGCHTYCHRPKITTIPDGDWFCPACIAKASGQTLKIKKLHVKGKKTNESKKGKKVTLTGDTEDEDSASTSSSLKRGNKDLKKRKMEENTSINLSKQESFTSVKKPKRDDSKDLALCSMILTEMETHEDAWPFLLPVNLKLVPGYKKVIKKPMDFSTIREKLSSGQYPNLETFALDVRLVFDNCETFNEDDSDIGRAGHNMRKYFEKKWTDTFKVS
#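 AlphaScreen displacement: compounds (up to 110uM) incubated 30 min at room temperature with a preformed 50 nM BAZ2B/50 nM biotinylated H3K14Ac peptide complex in PBS pH 7.4 with Tween-20. Donor and acceptor beads at 10 ug/mL final added, 20 min light-protected before reading.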
# HP1b binding inh – blocks HP1-beta chromodomain binding to methylated histone tails; P83916; AlphaScreen HP1-beta / biotin-H3K9me3 peptide binding; Potency, µM (doses to about 114 µM), for the others: at the highest dose activity change, negative = inhibition, most hits filed as inhibitors; 390,000 compounds, 0.56% hits; AID 540317; further: nearly all actives have a fitted effect of over 70% in size
#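 HP1-beta protein (50 nM final) preincubated 30 min at room temperature with biotinylated H3(1-18)K9me3 peptide (50 nM) in PBS pH 7.4, 0.01% Tween-20, then compound added for 30 min. AlphaScreen streptavidin donor/nickel chelate acceptor beads (10 ug/mL final), 30 min dark, luminescence read.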
# JMJD2A Tudor – blocks the human JMJD2A Tudor domain; Potency, µM (top dose mostly 114 µM), without a hit: top-dose activity change, negative = inhibition, usual class: inhibitors; 390,000 compounds, 4.4% hits; AlphaScreen JMJD2A-Tudor / H3K4me3 peptide binding; further: on the % scale 0 is the no-effect control and ±100 the full control effect; nearly all actives have a fitted effect of over 50% in size
# * = called active by the depositor; ? = inconclusive; . = no result given; ! = not confirmed by another sample; [ ] = remark or other dose. Hits are enriched below; roughly 12% of the tested compounds scored in any of these assays. The call rests on the fitted dose curve; in most records, active means well fitted curve in the direction sought with a large enough effect; inconclusive means small, poorly fitted or top-dose-only effect, or another doubt; inactive means no such curve, though single readings can be large; an effect the other way counts as inactive or inconclusive. Potency means the concentration at half of the fitted maximal effect.
SMILES,Sfp PPTase inh,G9a inh,BAZ2B inh,HP1b binding inh,JMJD2A Tudor
Cc1ccc(C)c(-n2c(SCC(N)=O)nnc2-c2ccccn2)c1,6%,?,18µM*,24%,79µM*
O=C(NCc1ccccc1)NC1(C(=O)N2CCCC2)CCCCC1,1%,-3%,-9%,31%,6%
C[C@@]12C=Cc3occc3C1CC[C@@]13C[C@@H](CCC12)[C@@](O)(CO)C3 (stereo partly drawn),-28%,14µM*,.,.,.
CCOC(=O)NC(Cc1c[nH]c2ccccc12)C(=O)NCCc1ccc(S(N)(=O)=O)cc1 (stereo not drawn),-4%,-17%[2.33 µM],-9%,48%,-17%
O=C(COC(=O)CCc1nc2ccccc2s1)Nc1ncc(Cl)cc1Cl,2%,45µM*,?,21%,-23%
CCN1C=C(Cc2ccccc2C)C2=C(C1)C(c1ccccc1C)C(C#N)=C(N)O2 (stereo not drawn),-26%,14µM*,45µM*,?,56µM*
CCOC(=O)Cn1nnnc1CN(Cc1ccc(OC)cc1)Cc1cc2cc(C)ccc2[nH]c1=O,71µM*,?,-1%,7%,-26%
COC(=O)C1(C)NC(=O)c2ccccc2N1 (stereo not drawn),15%,25%[59 µM],-1%,60%,-16%
CN1CCN(C(c2ccc(F)cc2)c2nnnn2Cc2cccs2)CC1 (stereo not drawn),-11%,?,?,41%,-28%
NC(=S)NNC(=O)Nc1cccc(Cl)c1,14%,8.9µM*,4%,26%,?
COc1cc(C(=O)Nc2ccccc2NC(=O)c2cc(OC)c(OC)c(OC)c2)cc(OC)c1OC,-19%,15%,3%,21%,-22%
Cc1ccc(C)c(-n2c(Cc3cccs3)n[nH]c2=S)c1,21%,1.6µM*,2%,22%,10µM*
CCOc1cc(OCC)cc(C(=O)NC(=S)Nc2cccc(C(F)(F)F)c2)c1,89µM*,-3%[59 µM],-1%[57.1 µM],11%,-10%
Cc1cccc(/C=C2\CCC(=C3SCCCS3)C2=O)c1,-15%,50µM*,10µM*,16µM*,45µM*
CN1c2cccc3cccc(c23)N(C)C1(C)C,-23%,-41%[0.0925 µM],50µM*,?,?
Cc1c(C(=O)N2CCN(S(=O)(=O)c3cc(F)ccc3F)CC2)oc2ccccc12,.,?,79µM*,10%,-21%
COc1ccccc1NC(=S)N(Cc1ccco1)Cc1cc2ccc(C)c(C)c2[nH]c1=O,50µM*,9%[59 µM],-5%,7%,-32%
O=C(O)c1ccc(COc2ccccc2/C=C2\NC(=O)N(Cc3ccccc3F)C2=O)cc1,?,?,-23%,?,40µM*
O=C(Nc1c(F)c(F)c(F)c(F)c1F)NC1CCCCC1,1%,7%[12.7 µM],7%,20%,-4%
C=CCN(C(=O)Cn1c(C(=O)OC)cc2oc(C)cc21)c1ccccc1,?,45µM*,4%,-2%,-13%
Cc1nn(CC(=O)N2CCN(C)CC2)c(=O)c2ccccc12,16%,-3%,3%,23%,-4%
CCCOC(=O)Cc1n[nH]c(=O)[nH]c1=O,-2%,-23%,10%,72%,-1%[11.4 µM]
CCc1ccccc1NC(=O)CN1CCN(C(=O)CNC(=O)Cc2cccc3ccccc23)CC1,.,?,0%,40%,-12%
Cc1ccc2c(c1)c(-c1csc(N)n1)c(C)n2C,1%,45µM*,?,?,?
O=[N+]([O-])c1ccc2ncnc(N3CCN(Cc4ccc5c(c4)OCO5)CC3)c2c1,0%,.,40µM*,-12%,?
SMILES,Sfp PPTase inh,G9a inh,BAZ2B inh,HP1b binding inh,JMJD2A Tudor
O=C(COc1cccc2cccnc12)NNC(=O)Nc1ccccc1,9%,-1%,-29%,31%,-8%
CCOC(=O)C1=C(C)OC(N)=C(C#N)C1c1cc(OC)c2c(c1)OCO2 (stereo not drawn),1%,-4%[59 µM],3%,27%,-26%
O=C(COc1ccc(Cl)cc1Br)NC(=O)NC1CCCC1,.,8%[0.501 µM],22%,91%,20%
O=C(CC(C(=O)O)c1ccc(F)cc1)c1ccc(Cl)cc1 (stereo not drawn),8%,9%,-8%,47%,-8%
CCc1c(C(=O)NCCc2ccc(N3CCCCC3)cc2)[nH]c2ccc(Cl)cc12,.,28µM*,.,.,.
CCCC(=O)C1=C(c2ccccc2)C(C#N)(C#N)C(C#N)=C1N,28µM*,25µM*,50µM*,-19%,?
O=C(NCc1ccccc1)c1ccc2c(=O)[nH]c3c(C(=O)NCC4CCCO4)sc(=S)n3c2c1 (stereo not drawn),-16%,45µM*,40µM*,?,?
Cc1ccc(NNC(=O)c2ccno2)cc1Cl,1%,8.9µM*,-31%,28%,-22%
CCC(=O)NC(=S)Nc1ccccc1C(=O)OC,0%,?,5%,19%,-12%
O=C(Nc1nnc(-c2ccco2)o1)c1ccc(Cl)s1,32%,79µM*,?,56%,0%
O=C(N=C1SCC(=O)N1c1ccccc1Cl)c1ccco1,-4%,50µM*,-4%,36%,-24%
O=C1c2ccccc2C(Nc2ccc(S(=O)(=O)N3CCOCC3)cc2)N1c1cccnc1 (stereo not drawn),2%,-21%,2%,11%,6%
O=C(COc1c(F)c(F)cc(F)c1F)NNC(=O)CC1CCS(=O)(=O)C1 (stereo not drawn),.,.,.,12%,-16%
Cc1c2n(c3ccccc13)CC/C2=N\O,2%,.,-12%,4%,-23%
COc1cc(C(=O)NCCSc2ccccc2)cc(OC)c1OC,6%,.,-16%,10%,-15%
COc1cc(C2C(C(=O)Nc3ccccc3)=C(C)Nc3nc(SCc4ccccc4F)nn32)cc(OC)c1OC (stereo not drawn),.,-20%[59 µM],-8%,26%,-7%
Cn1ncc(Cl)c1C(=O)N1CCN(S(=O)(=O)c2ccc(F)cc2)CC1,7%,19%,-16%,47%,4%
N=C1C2=C3Sc4ccccc4N3CCCC2=NN1c1cccc(S(=O)(=O)O)c1,89µM*,?,?,23%,-19%
COc1ccccc1CCc1nnc(CCC(=O)NCCOc2cccnc2)o1,-2%,.,4%,30%,-15%
O=C(/C=C/c1cccc(Br)c1)OCC(=O)N1CCN(c2ccccc2)CC1,.,-7%[59 µM],-6%,2%,-28%
Cc1ccc2c(c1)c1c3n2CCNC3CCC1 (stereo not drawn),4%,-17%[59 µM],?,-8%,?
Nc1c(C(=O)Nc2ccccc2F)sc2nc(-c3cccnc3)ccc12,?,.,-10%,42%,-1%
COc1cccc(-c2csc(N3CCN(C(=S)Nc4ccc(Cl)cc4)CC3)n2)c1,45µM*,?,26%,-6%,-24%
O=C(C1=C(O)C(=O)N(c2ncccn2)C1c1cccc(Cl)c1)c1ccco1 (stereo not drawn),56µM*,18µM*,?,28%,-27%
COc1ccc(C2C(C(=O)c3ccco3)=C(O)C(=O)N2CC2CCCO2)cc1 (stereo not drawn),18%,?,-39%,20%,-22%
Cc1cc(NC(=S)N(Cc2ccc(Cl)cc2)Cc2ccc(C(=O)O)cc2)ccc1Cl,-6%,?,?,4%,-24%
